According to PubChem BioAssay AID588651 (The Scripps Research Institute Molecular Screening Center, 2011):
Active and inactive are the calls of the source. Cut-off read from the data, not from the text of the source: active = inhibition above about 65%; inactive = the rest.

The molecules below were run on Antitargets (assay: Fam108b inhibition by ABPP, late-stage follow-up, biochemical, gel-based ABPP, recombinant soluble Fam108b, HTS hits, complex proteome (AID 588651;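 note: Fam108b spiked into mouse brain membrane proteome; tested at 20 µM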)). Conditions: FP-rhodamine labeling in proteome.

outcome, inactive:
Cc1ccc(-c2csc3nc(C(C)C)oc(=O)c23)c(C)c1
Oc1ccccc1C1Nc2cccc3cccc(c23)N1
Cc1ccc(-n2c(O)c(/C=N/Nc3ccc(S(=O)(=O)N4CCOCC4)cc3[N+](=O)[O-])c3ccccc3c2=O)c(C)c1
Nc1ccc2nc(-c3cccc(-c4nc5ccc(N)cc5[nH]4)c3)[nH]c2c1
O=c1oc(-c2ccccc2Cl)nc2ccsc12
COc1ccc(/C=C2\SC(=S)N(CC(=O)OCC(=O)Nc3cc(Cl)cc(Cl)c3)C2=O)cc1
O=[N+]([O-])c1ccc(NN=Cc2c[nH]c3ccccc23)c(S(=O)(=O)Nc2ccc(Cl)cc2)c1
Nc1cc(C(=O)O)c(N)c2c1C(=O)c1ccccc1C2=O
O=C(Nc1ccc(N2CCCC2)c(S(=O)(=O)Nc2cccc(C(F)(F)F)c2)c1)c1cccs1
Cc1ccc2nc(CSc3nc(C)ccc3C#N)[nH]c2c1
COc1ccc(-c2csc3nc(-c4ccccc4F)oc(=O)c23)cc1
Brc1csc(C=NNc2nc3ccccc3s2)c1
COc1cc2cc(C(=O)NN=Cc3ccccc3Cl)[nH]c2cc1OC
COc1cccc(C=NNc2nc(Nc3ccc([N+](=O)[O-])cc3)nc(N3CCCC3)n2)c1O
CCN(CC)c1ccc(C2Nc3cccc4cccc(c34)N2)c(O)c1
O=C(O)CCCNc1cc(N2CCN(C(=O)c3ccco3)CC2)c2noc3c2c1C(=O)c1ccccc1-3
CC1=CC(=O)c2c(O)ccc(O)c2C1=O
Cc1[nH]c2c(C)cccc2c1CCNC(=O)c1ccc2c(c1[N+](=O)[O-])C(=O)c1ccccc1C2=O
O=C(O)c1ccc(S(=O)(=O)/N=C2\C=C(Nc3ccccc3F)C(=O)c3ccccc32)cc1
O=C1NC(=S)/C(=C\c2ccc(-c3ccccc3Cl)o2)S1
Cc1cccc(N=Cc2nc(-c3ccccc3Br)oc2O)n1
Cc1ccc(S(=O)(=O)Nc2ccccc2C(=O)Nc2nc(-c3ccc(F)cc3)cs2)cc1
N=c1oc2cc(O)ccc2cc1C(=O)Nc1ccc(Br)cc1
Brc1ccc(-c2csc(Nc3nc(-c4ccc(Br)cc4)cs3)n2)cc1
COc1cccc(-n2c(SCc3cc(=O)oc4cc(O)c(O)cc34)nc3ccccc3c2=O)c1
COc1ccc2ccccc2c1C(O)c1nccn1C (centres undefined)
O=C1C(Cl)=C(N2CCC(C(=O)O)CC2)C(=O)c2ccccc21
Oc1ccc(C=NNc2ccnc3cc(Cl)ccc23)cc1O
Cc1ccccc1NC1=C/C(=N\S(=O)(=O)c2cccs2)c2ccccc2C1=O
COc1cccc2c1C(=O)c1c(O)c3c(c(O)c1C2=O)C[C@@](O)(C(=O)CO)C[C@@H]3O[C@H]1C[C@H](N)[C@H](O)[C@H](C)O1

outcome, active:
O=c1cc(-c2ccc(O)c(-c3c(O)cc(O)c4c(=O)cc(-c5ccc(O)cc5)oc34)c2)oc2cc(O)cc(O)c12
O=C(Nc1ccc(F)cc1)Nc1ccc(N2CCCC2)c(S(=O)(=O)Nc2ccccc2Cl)c1
O=C(Nc1ccc(-c2csc(Nc3ccc(Cl)cc3)n2)cc1)c1cccc(C(F)(F)F)c1
O=C(NN=Cc1ccc(O)cc1)c1cccc(NN=Cc2ccc(O)cc2)c1
